WT yeast gro inh: growth inhibition of WT strain, primary screen, mitochondrial fusion inhibitor project, WT and mutant strains, chemical genetic; mitochondrial fusion phenotypic screen; inhibition, % at 10 µM; actives 2.1% (n = 190,000); AID 1362, 2008; in the data active = inhibition above about 58%; tested in S. cerevisiae
TPT1 inh: Candida albicans TPT1 enzyme inhibitors, primary screen, biochemical, fluorescence polarization; actives 0.81% (n = 300,000); AID 1962, 2009; tRNA 2'-phosphotransferase TPT1 (Candida albicans SC5314); inhibition, % at 5 µM; recombinant caTPT1, FP RNA substrate dephosphorylation;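 active = inhibition above the mean of all tested compounds plus 3 SD, set per screening campaign, cut at about 24% in these data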
Rtt109 HAT inh: inhibitors of C. albicans Rtt109/Vps75 HAT, primary screen, biochemical, ThioGlo CoA-SH fluorescence, plate reader | Histone acetyltransferase RTT109 (Candida albicans (strain SC5314 / ATCC MYA-2876)), … | purified Rtt109/Vps75, 4 h | inhibition, % at 34.9 µM | actives 0.16% (n = 330,000);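 active = inhibition of at least 50% in every replicate; inconclusive = best replicate reaches 50% inhibition but some replicates fall short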
Target sequence (Q5AAJ8 whole entry, looked up): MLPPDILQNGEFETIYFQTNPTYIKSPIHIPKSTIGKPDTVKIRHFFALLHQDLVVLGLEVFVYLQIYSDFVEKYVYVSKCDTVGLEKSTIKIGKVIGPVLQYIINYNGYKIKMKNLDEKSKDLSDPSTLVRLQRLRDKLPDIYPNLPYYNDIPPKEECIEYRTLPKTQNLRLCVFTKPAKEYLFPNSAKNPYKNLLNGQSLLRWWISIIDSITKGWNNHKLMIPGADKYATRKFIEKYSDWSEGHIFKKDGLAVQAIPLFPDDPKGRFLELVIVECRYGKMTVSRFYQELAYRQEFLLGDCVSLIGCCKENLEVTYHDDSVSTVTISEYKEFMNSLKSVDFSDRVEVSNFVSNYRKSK
SKKanGAS inh: S. pyogenes SKKanGAS growth inhibitors in kanamycin, primary screen, streptokinase expression inhibitor project, SKKanGAS strain, BacTiter-Glo luminescence. 6 h. AID 1662, 2009. inhibition, % at 7.5 µM. actives 1.3% (n = 300,000);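 active = mean replicate score, as percent of positive control median, at least 50; inconclusive = mean below 50 but one replicate at or above 50; inactive = mean and every replicate below 50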;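 also: strain carries kanamycin resistance gene driven by streptokinase promoter and grows in 40 µg/ml kanamycin; loss of luminescence reflects streptokinase promoter inhibition or plain growth inhibition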
PHOSPHO1 inh: PubChem AID 1565. Phosphoethanolamine/phosphocholine phosphatase (Homo sapiens), Q8TCT1. recombinant PHOSPHO1, absorbance phosphatase assay. inhibition, % at 13.3 µM. actives 1.1% (n = 290,000); in the data active = inhibition above about 60%
Target sequence (Q8TCT1 whole entry, looked up): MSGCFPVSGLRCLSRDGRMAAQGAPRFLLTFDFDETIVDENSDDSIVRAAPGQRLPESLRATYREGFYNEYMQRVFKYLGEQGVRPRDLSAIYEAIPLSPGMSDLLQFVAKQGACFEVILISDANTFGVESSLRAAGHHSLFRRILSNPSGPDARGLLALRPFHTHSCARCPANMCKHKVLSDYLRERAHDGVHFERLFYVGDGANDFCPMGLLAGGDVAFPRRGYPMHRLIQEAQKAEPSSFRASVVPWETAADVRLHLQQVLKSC
Platelet DG rel: inhibitors of platelet dense granule secretion, primary screen, cell-based, MLPCN, human platelets | actives 0.22% (n = 300,000) | human platelet-rich plasma, SFLLRN dense granule ATP release, luminescence | inhibition, %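 (compounds screened at 7.5 µM in platelet-rich plasma)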;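 active = mean replicate score, as percent of positive control, at or above 50; inconclusive = mean below 50 but at least one replicate at or above 50; inactive = mean and every replicate below 50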
Hits are given with their value; – = inactive; ? = inconclusive; · = no result shown. Hits are enriched below; roughly 3.9% of the tested compounds scored in any of these assays.

SMILES	WT yeast gro inh	TPT1 inh	Rtt109 HAT inh	SKKanGAS inh	PHOSPHO1 inh	Platelet DG rel
CCc1c(N)nc(N)nc1Nc1ccccc1C	·	·	–	·	·	·
COc1ccccc1NC(c1cccnc1)c1ccc2cccnc2c1O (stereo not drawn)	–	–	?	–	63.4	–
CCCn1c(=O)c(C(=O)Nc2cccc(C)n2)c(O)c2ccccc21	·	–	–	–	–	–
CCN(CC)CCCNC(=O)c1cc(-c2ccccc2)c(N2CCCCC2)s1	·	–	–	–	–	–
CCn1c(=O)c(C(=O)Nc2nc3ccccc3[nH]2)c(O)c2ccccc21	84	–	–	103	–	–
Cn1ccnc1SCC(=O)c1ccc(Br)cc1	67.1	–	–	–	61.2	–
Cc1cc2ccccn2c1C(=O)c1ccc(Cl)cc1	–	–	–	–	63.9	–
Cc1ccccc1OCCC(=O)N(CC(C)C)c1c(N)n(Cc2ccccc2)c(=O)[nH]c1=O	·	·	–	·	·	·
O=S(=O)(N/N=C/c1ccc(Cl)cc1)c1ccc(Cc2ncc(C(F)(F)F)cc2Cl)s1	–	–	–	50	–	–
COc1ccc(OCC(=O)NNC(=S)NC(=O)C2CC2)cc1	·	·	–	63	–	–
CC1CCCN(S(=O)(=O)c2ccc(C(=O)Nc3nnc(C4CC4)o3)cc2)C1 (stereo not drawn)	·	–	–	?	–	–
Nc1nc(Cl)nc2c1ncn2[C@@H]1O[C@H](CO)[C@@H](O)[C@H]1O	–	–	–	–	–	88.8
Cc1ccccc1N1CCN(C2CCCN(C(=O)c3cnsn3)C2)CC1 (stereo not drawn)	·	–	–	–	–	–
Cc1[nH]c2ccc(-c3nnc(SCC(=O)c4ccccc4F)o3)cc2c1C	–	–	–	–	87.9	–
CCCn1c(=O)c(C(=O)Nc2ncccc2C)c(O)c2ccccc21	–	–	–	55	–	–
O=[N+]([O-])c1cccnc1N1CCC(c2cc(-c3cccc(C(F)(F)F)c3)n[nH]2)CC1	78	–	–	100	–	–
CC(=NNC(=O)CSCC(=O)NN=C(C)c1ccccc1)c1ccccc1	·	·	–	·	·	·
COc1cccc(NC(=O)C2CC(=O)N=C(N)S2)c1 (stereo not drawn)	–	–	–	–	–	–
CN1/C(=C\C(=O)Nc2ccc(Cl)cc2)C(C)(C)c2ccccc21	79.3	–	–	69.4	–	–
CN1CC(=O)Nc2ccc([N+](=O)[O-])cc2C1=O	·	–	–	–	–	–
Cc1cc(C)c(C)c(OCCCOc2cccc3cccnc23)c1	89	–	–	61	–	–
COc1ccc(-c2csc3nc(-c4cccnc4)nc(Cl)c23)cc1OC	63	–	–	–	–	–
O=C(/C=C/c1ccccc1)NC(NC(=S)Nc1cccc(Cl)c1)C(Cl)(Cl)Cl (stereo not drawn)	–	–	–	101	–	–
COc1ccc(-c2nnc(SCc3cc(C)cc(C)c3)o2)cc1	64.0	–	–	–	–	–
Cc1ccccc1NS(=O)(=O)c1cc(C(=O)N2CCc3ccccc3C2)ccc1C	81	–	–	–	–	–
SMILES	WT yeast gro inh	TPT1 inh	Rtt109 HAT inh	SKKanGAS inh	PHOSPHO1 inh	Platelet DG rel
CCOC(=O)C1=C(C)NC(=S)NC1c1ccc(-c2ccc(Cl)cc2)o1 (stereo not drawn)	66	–	–	–	–	–
Oc1cccc(-c2nc3c4c(ncn3n2)-c2ccccc2CC42CCCC2)c1	–	–	–	106.1	–	–
CN(C)CCSc1nnc2sc3ccccc3n12	–	–	–	–	–	–
COc1ccc(OCC(=O)NNC(=O)Cn2c(=O)cnc3ccccc32)cc1	·	·	–	·	·	·
COc1ccc2[nH]c(C(=O)N/N=C/c3ccccc3OC)cc2c1	·	–	–	–	–	–
COc1ccc(C(=O)Nc2ccc3c(c2)C(=O)c2ccccc2C3=O)cc1OC	–	–	–	–	–	–
Cc1ccc(C)c(NC(=O)CSc2ncnc3nc[nH]c23)c1	–	–	–	–	–	–
S=C1NC(C23CC4CC(CC(C4)C2)C3)=CC(c2ccc3c(c2)OCO3)N1 (stereo not drawn)	77	–	–	58	–	–
Cc1cc(C(=O)CSc2nc3ccccc3o2)c(C)n1CC1CCCO1 (stereo not drawn)	–	–	–	–	92.7	–
CCOC(=O)C(C(=O)Nc1ccccn1)C1CCCCC1 (stereo not drawn)	–	–	–	–	70.2	–
CC1CCCCC12NC(=O)N(CC(=O)NCCc1ccc(F)cc1)C2=O (stereo not drawn)	·	·	–	·	·	·
Cc1ccc(-n2cc(-c3ccccc3)c3c(N4CCN(C)CC4)ncnc32)cc1	62	–	–	–	–	–
CC1CC(C)CN(c2ncnc3c2cnn3Cc2ccc(Cl)cc2)C1 (stereo not drawn)	76	–	–	–	–	–
COc1ccc(-c2cc3nc(C)cc(N)n3n2)cc1	–	–	–	–	–	94
CCn1c(-c2cc(-c3cccc(OC)c3)nc3ccccc23)n[nH]c1=S	–	–	–	–	92	–
CCCn1c2ccccc2c2cnn(CC(=O)NC3CCCC(C)C3C)c(=O)c21 (stereo not drawn)	·	–	–	–	–	–
Nc1ccc(C#Cc2ccc3c(=O)c4ccccc4oc3c2)cc1	·	–	–	–	–	–
CC(C(=O)OCC(=O)N(C)C1(C#N)CCCCC1)N1C(=O)c2ccccc2C1=O (stereo not drawn)	·	·	–	·	·	·
O=C(COC(=O)c1n[nH]c(=O)c2ccccc12)Nc1ccccc1	·	·	–	·	·	·
CN(CC(=O)Nc1ccc(Cl)c(C(F)(F)F)c1)C(=O)c1ccc2c(c1)NC(=O)CS2	·	·	–	·	·	·
Clc1cc(-c2ccccc2)nc(-c2ccccc2)n1	·	–	–	–	·	–
CNC(=O)c1ccc(CN(C)CC(=O)Nc2ccccc2C(=O)NC2CC2)cc1	·	·	–	·	·	·
CCn1c(=O)c(C(=O)NNC(=O)c2ccccc2Br)c(O)c2ccccc21	·	–	–	90	–	–
CCN1C[C@@H]2[C@@H]3C(=O)N(Cc4ccccc4)C(=O)[C@@H]3[C@](C)(C1=O)N2C(=O)c1ccc(C)cc1	·	·	–	·	·	·
CCOc1ccc(C2C(C(=O)OC)=CN(C(C)c3ccccc3)C=C2C(=O)OC)cc1 (stereo not drawn)	·	–	–	–	–	·
